PubChem BioAssay

Test: JC-1 mitochondrial signal, unstimulated MM1S myeloma – cell-based, JC-1 fluorescence, 24 h, 100 nL compound, profiling panel (AID 1170); note: test concentration not given here
Details: MM1S mitochondrial potential, higher = more signal

Row | Compound | z-score
1 | Cc1ccc(S[C@]2(C(=O)O)CC(=O)N(Cc3cc(C(F)(F)F)cc(C(F)(F)F)c3)[C@@H]2c2ccc(CO)cc2)cc1 | -0.694
2 | CC(C)Cc1ccc(CN2CC[C@@H](NC(=O)Nc3ccccc3)C2)cc1 | -3.26
3 | C=CC1c2cc(O)c(OC)cc2CCN1Cc1cc2c(cc1Br)OCO2 (stereo unspecified) | -0.348
4 | O=C1O[C@H](c2ccccc2)[C@H](c2ccccc2)N2[C@H]1[C@@H](C(=O)N1CCN(c3ncccn3)CC1)[C@]1(C(=O)Nc3ccc(C#CC4(O)CCCCCC4)cc31)[C@H]2c1ccc(OCCO)cc1 | -0.87
5 | COC(=O)C(CC#Cc1ccc2c(c1)[C@]1(C(=O)N2)[C@H](c2ccccc2OCCO)N2[C@H](c3ccccc3)[C@H](c3ccccc3)OC(=O)[C@H]2[C@@H]1C(=O)NC[C@H](O)c1ccccc1)C(=O)OC | -2.27
6 | Cc1ccccc1C(O)C1C=CC2C(=O)N(C)C(=O)C2N1N(c1ccccc1)c1ccccc1 (stereo unspecified) | -0.41
7 | CCC[C@@H]1C[C@@]1(CCC)[C@@H](NC(=O)OCc1ccccc1)c1ccc(-c2ccccc2)cc1 | -1.19
8 | CN(C)C(=O)C1N=C(c2ccc(OCCCO)cc2)N(c2ccccc2)O1 (stereo unspecified) | -0.911
9 | O=C1O[C@H](c2ccccc2)[C@H](c2ccccc2)N2[C@H]1[C@@H](C(=O)O)[C@]1(C(=O)Nc3ccc(C#CC4=CCCCC4)cc31)[C@H]2c1ccc(O)cc1 | -0.657
10 | C=CCOC(=O)[C@H]1[C@@H]2C(=O)O[C@@H](c3ccccc3)[C@@H](c3ccccc3)N2[C@@H](c2ccc(OCCOC(=O)[C@H]3C[C@H]4C(=O)N[C@@H](CCCCNC(C)=O)C(=O)N4[C@H]3c3ccc(O)cc3)cc2)[C@]12C(=O)Nc1ccccc12 | -0.175
11 | CN1C(=O)C2C=CC(C(O)c3cccc4ccccc34)N(N3CCCCC3)C2C1=O (stereo unspecified) | -0.382
12 | C=CCOC(=O)[C@H]1[C@@H]2C(=O)O[C@@H](c3ccccc3)[C@@H](c3ccccc3)N2[C@@H](c2ccc(OCCOC(=O)[C@@H]3C[C@@H]4C(=O)N5CCC[C@H]5C(=O)N4[C@@H]3c3ccc(O)cc3)cc2)[C@]12C(=O)Nc1ccc(I)cc12 | -1.37
13 | O=C1C2C=CC(C(O)c3ccccc3)N(Nc3ccccc3F)C2C(=O)N1c1ccccc1 (stereo unspecified) | -1.29
14 | CN(C)c1ccc(C(O)C2C=CC3C(=O)N(c4ccccc4)C(=O)C3N2Nc2ccc([N+](=O)[O-])cc2)cc1 (stereo unspecified) | -0.907
15 | [N-]=[N+]=NCc1ccccc1[C@H]1OC(c2ccc(OCCCO)cc2)=N[C@@]1(CCS(=O)(=O)c1ccccc1)C(=O)N1CCCCC1 | -1.11
16 | C=CCOC(=O)[C@H]1[C@@H]2C(=O)O[C@@H](c3ccccc3)[C@@H](c3ccccc3)N2[C@@H](c2ccc(OCCOC(=O)[C@@H]3C[C@@H]4C(=O)N[C@@H](CCCCNC(C)=O)C(=O)N4[C@@H]3c3ccc(O)cc3)cc2)[C@]12C(=O)Nc1ccc(I)cc12 | -0.888
17 | COc1cc2c(cc1OC)CN(C(=O)[C@@H]1[C@H]3C(=O)O[C@H](c4ccccc4)[C@H](c4ccccc4)N3[C@H](c3ccc(OCCO)cc3)[C@@]13C(=O)Nc1ccc(C#CC4(O)CCCCCC4)cc13)CC2 | -1.3
18 | C=C(/C(=C/C[C@H](OC(C)=O)c1ccccc1OCCO)c1cc(C(=O)OC)ccc1OC)C(C)C | 1.08

Row | Compound | z-score
19 | CCOC(=O)C[C@H]1[C@H](OC(=O)c2cc3ccccc3oc2=O)[C@@H](NC(=O)c2ccc(-c3ccccc3)cc2)c2cc(OCCCO)ccc2N1C(=O)c1ccc2ccccc2n1 | -0.122
20 | CN(C)CCCCNC(=O)[C@@H]1C[C@@H]2C(=O)N[C@@H](Cc3ccccc3)C(=O)N2[C@@H]1c1cccc(OCCO)c1 | 0.108
21 | COc1ccc([Si](C)(C)[C@@H]2[C@@H](CCO)O[C@]3(C(=O)N(Cc4ccc(N5CCCCC5=O)cc4)c4ccccc43)[C@H]2C)cc1 | 0.572
22 | COCCOC(=O)N1C(=O)[C@@]2(c3cc(C#CC4=CCCCC4)ccc31)[C@H](c1ccccc1OCCO)N1[C@H](c3ccccc3)[C@H](c3ccccc3)OC(=O)[C@H]1[C@@H]2C(=O)Nc1nc2ccccc2s1 | -1.08
23 | CCCCC(=C=CC[C@@H](O)c1ccccc1OCCO)C[C@@H](O)COCc1ccccc1 | 0.13
24 | Cc1ccc(S[C@]2(C(=O)NCC(F)(F)F)CC(=O)N(Cc3ccccc3)[C@@H]2c2ccc(CO)cc2I)cc1 | -1.59
25 | O=C(NCC(F)(F)F)[C@@H]1c2ccccc2C(=O)N(Cc2cc(F)cc(C(F)(F)F)c2)[C@H]1c1ccc(CO)cc1 | -0.389
26 | C=C(CCCC)/C(=C/C[C@@H](OC(=O)c1ccncc1)c1ccccc1OCCO)c1cnc2ccccc2c1 | 1.46
27 | [N-]=[N+]=Nc1ccccc1C[C@]1(C(=O)N2CCOCC2)N=C(c2ccc(OCCCO)cc2)O[C@H]1c1ccccc1 | -0.438
28 | CCCNC(=O)[C@@H]1c2ccccc2C(=O)N(C(C)C)[C@H]1c1ccc(CO)cc1 | -0.695
29 | O=C1O[C@H](c2ccccc2)[C@H](c2ccccc2)N2[C@H]1[C@@H](C(=O)Nc1nc3ccccc3s1)[C@]1(C(=O)Nc3ccc(C#CC4(O)CCCCCC4)cc31)[C@H]2c1ccccc1OCCO | -1.5
30 | O=C1OCC=C[C@H]2OC34C=CCN(Cn5nnc6ccccc65)C(=O)[C@H]3N(CCCO)C(=O)[C@@H]4[C@@H]12 (stereo partly specified) | -1.33
31 | COC(=O)[C@@]1(Cc2ccccc2)[C@H]2c3cc(C(=O)N(C)C)n(Cc4c(CO)[nH]cc(C)c4=O)c3C[C@H]2CN1C(=O)c1ccccc1 | -0.491
32 | COC(=O)[C@@]1(Cc2ccc(OC)cc2)[C@H]2c3cc(C(=O)N(C)C)n(Cc4ccc(Cl)c(C(F)(F)F)c4)c3C[C@H]2CN1C(=O)c1ccccc1 | -1.69
33 | C=CCNC(=O)[C@H]1[C@@H]2C(=O)O[C@@H](c3ccccc3)[C@@H](c3ccccc3)N2[C@@H](c2ccc(O)cc2)[C@]12C(=O)N(C(=O)OCCOC)c1ccccc12 | 0.338
34 | CCCCCCCCCCC(O)C1C=CC2C(=O)N(C)C(=O)C2N1NC(=O)OC(C)(C)C (stereo unspecified) | -2.37
35 | NC(N)=NCCCn1cc(CNC(=O)[C@@H](N)Cc2ccccc2)nn1 | 0.225
36 | CCOC(=O)C1CCCCN1 (stereo unspecified) | 0.319
